The source of these data is ChEMBL document CHEMBL1961873, “Compounds: GSK PKIS; Assays: Nanosyn kinase panel” (2012).

The inhibition is the drop in the measured response relative to a control, in per cent.

The target of experiment [1] is Tyrosine-protein kinase CSK (Homo sapiens) (UniProt P41240). The conditions noted are these: at 1 µM.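 Also: each value is an averaged inhibition reading.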
For experiment [2], the target named is T1, Discoidin domain-containing receptor 2 (Homo sapiens) (UniProt Q16832).
T1 sequence (whole entry): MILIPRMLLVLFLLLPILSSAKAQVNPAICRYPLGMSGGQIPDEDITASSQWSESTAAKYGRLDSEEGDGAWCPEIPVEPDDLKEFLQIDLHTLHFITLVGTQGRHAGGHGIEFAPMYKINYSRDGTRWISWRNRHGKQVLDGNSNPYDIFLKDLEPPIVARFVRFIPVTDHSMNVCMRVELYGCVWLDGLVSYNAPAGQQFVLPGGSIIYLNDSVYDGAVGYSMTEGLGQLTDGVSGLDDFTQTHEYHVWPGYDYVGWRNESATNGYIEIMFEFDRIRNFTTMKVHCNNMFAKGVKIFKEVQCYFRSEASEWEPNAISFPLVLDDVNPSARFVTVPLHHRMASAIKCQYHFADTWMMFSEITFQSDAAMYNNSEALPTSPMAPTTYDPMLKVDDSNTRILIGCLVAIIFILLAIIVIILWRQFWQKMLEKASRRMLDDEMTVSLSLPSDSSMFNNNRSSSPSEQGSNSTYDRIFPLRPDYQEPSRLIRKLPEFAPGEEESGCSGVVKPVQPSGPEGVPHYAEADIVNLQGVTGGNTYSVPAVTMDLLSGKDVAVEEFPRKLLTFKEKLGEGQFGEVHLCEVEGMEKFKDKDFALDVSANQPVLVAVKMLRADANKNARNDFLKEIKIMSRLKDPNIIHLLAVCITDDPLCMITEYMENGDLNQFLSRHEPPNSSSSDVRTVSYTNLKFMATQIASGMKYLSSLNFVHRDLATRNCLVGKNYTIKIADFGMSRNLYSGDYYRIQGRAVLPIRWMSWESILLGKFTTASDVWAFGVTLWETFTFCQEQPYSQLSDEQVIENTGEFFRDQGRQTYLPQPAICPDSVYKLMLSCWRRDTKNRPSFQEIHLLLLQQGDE
The conditions noted are these: at 0.1 µM.

Experiment [3] addresses T1, Discoidin domain-containing receptor 2 (Homo sapiens). The conditions noted are these: at 1 µM.
Experiment [4] concerns the target Epidermal growth factor receptor (Homo sapiens) (UniProt P00533). To be noted: at 0.1 µM.
Experiment [5] shares this target. The conditions noted are these: at 1 µM.
Experiment [6] has as its system Epidermal growth factor receptor (Homo sapiens), P00533 [L858R]. The conditions noted are these: at 0.1 µM.
Experiment [7] shares this test system. To be noted: at 1 µM.
The subject of experiment [8] is Epidermal growth factor receptor (Homo sapiens), P00533 [L861Q]. The conditions noted are these: at 0.1 µM.
For experiment [9] the test system is unchanged. The conditions noted are these: at 1 µM.
In experiment [10] the test system is Epidermal growth factor receptor (Homo sapiens), P00533 [T790M]. To be noted: at 0.1 µM.
Chain of Epidermal growth factor receptor (Homo sapiens), P00533 [T790M] (P00533 whole entry T790M): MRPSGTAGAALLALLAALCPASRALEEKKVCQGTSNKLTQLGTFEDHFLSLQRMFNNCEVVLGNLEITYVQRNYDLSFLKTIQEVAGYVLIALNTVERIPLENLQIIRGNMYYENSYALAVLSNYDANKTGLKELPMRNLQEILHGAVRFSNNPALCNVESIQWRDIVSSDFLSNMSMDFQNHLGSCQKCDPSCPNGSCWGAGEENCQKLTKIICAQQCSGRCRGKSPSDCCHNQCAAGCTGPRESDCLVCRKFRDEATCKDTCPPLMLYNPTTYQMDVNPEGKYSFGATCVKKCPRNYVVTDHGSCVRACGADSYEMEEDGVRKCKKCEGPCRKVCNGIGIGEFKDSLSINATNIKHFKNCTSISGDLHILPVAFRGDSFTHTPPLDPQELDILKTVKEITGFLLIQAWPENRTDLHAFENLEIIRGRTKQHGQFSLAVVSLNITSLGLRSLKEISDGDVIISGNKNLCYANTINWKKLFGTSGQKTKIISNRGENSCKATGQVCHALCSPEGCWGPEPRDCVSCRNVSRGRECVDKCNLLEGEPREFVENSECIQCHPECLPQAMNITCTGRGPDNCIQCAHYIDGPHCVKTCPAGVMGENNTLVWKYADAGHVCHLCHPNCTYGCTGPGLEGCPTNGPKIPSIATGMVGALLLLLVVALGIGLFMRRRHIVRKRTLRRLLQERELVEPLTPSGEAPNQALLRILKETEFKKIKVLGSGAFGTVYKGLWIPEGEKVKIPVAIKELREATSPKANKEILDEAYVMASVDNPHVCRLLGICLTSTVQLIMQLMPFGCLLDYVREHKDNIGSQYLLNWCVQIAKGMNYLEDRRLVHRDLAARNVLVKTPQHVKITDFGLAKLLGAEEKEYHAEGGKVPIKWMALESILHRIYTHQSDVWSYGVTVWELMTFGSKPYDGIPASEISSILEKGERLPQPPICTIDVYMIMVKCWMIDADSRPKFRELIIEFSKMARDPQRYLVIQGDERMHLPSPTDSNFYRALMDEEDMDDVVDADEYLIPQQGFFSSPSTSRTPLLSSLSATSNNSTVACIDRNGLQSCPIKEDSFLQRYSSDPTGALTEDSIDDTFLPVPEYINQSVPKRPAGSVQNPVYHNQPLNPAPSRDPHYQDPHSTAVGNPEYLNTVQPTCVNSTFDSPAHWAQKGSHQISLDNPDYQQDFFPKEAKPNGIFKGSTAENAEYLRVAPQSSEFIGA
Experiment [11] has the same test system. To be noted: at 1 µM.
Experiment [12] concerns Epidermal growth factor receptor (Homo sapiens), P00533 [L858R,T790M]. To be noted: at 0.1 µM.
Chain of Epidermal growth factor receptor (Homo sapiens), P00533 [L858R,T790M] (P00533 whole entry T790M/L858R, looked up): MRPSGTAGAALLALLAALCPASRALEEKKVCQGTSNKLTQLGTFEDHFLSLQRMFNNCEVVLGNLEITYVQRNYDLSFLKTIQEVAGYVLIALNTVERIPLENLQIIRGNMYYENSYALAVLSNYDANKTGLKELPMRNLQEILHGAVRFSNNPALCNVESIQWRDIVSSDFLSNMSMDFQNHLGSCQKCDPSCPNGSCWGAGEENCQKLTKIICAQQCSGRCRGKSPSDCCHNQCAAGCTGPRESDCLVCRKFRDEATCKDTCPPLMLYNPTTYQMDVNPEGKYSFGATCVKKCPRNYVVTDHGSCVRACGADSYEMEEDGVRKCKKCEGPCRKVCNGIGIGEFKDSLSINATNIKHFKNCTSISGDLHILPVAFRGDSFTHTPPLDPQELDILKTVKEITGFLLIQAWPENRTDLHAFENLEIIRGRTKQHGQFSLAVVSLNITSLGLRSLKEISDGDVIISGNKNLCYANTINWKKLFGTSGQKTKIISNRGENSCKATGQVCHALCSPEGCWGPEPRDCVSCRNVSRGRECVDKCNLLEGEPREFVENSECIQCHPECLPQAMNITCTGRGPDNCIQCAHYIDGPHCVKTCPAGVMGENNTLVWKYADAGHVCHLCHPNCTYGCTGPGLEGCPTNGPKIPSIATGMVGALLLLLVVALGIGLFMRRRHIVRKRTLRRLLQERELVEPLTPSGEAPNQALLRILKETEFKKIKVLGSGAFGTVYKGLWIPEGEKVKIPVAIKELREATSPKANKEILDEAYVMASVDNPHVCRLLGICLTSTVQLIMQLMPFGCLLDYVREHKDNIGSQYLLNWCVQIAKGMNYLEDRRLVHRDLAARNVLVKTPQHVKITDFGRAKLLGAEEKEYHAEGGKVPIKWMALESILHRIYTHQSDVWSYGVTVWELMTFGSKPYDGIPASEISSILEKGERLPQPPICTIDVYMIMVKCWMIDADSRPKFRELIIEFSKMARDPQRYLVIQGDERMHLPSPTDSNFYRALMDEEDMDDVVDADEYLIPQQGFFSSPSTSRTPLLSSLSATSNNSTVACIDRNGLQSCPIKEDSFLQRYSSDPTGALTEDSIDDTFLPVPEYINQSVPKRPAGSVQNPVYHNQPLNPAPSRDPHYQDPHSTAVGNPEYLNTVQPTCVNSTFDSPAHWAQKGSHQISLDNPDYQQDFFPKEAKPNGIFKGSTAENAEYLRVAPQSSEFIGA
Experiment [13] has the same test system. The conditions noted are these: at 1 µM.
Experiment [14] has as its target Ephrin type-A receptor 2 (Homo sapiens) (UniProt P29317). The conditions noted are these: at 0.1 µM.
The target is the same in experiment [15]. The conditions noted are these: at 1 µM.
For experiment [16], the target named is T2, Ephrin type-A receptor 3 (Homo sapiens) (UniProt P29320).
T2 sequence (whole entry): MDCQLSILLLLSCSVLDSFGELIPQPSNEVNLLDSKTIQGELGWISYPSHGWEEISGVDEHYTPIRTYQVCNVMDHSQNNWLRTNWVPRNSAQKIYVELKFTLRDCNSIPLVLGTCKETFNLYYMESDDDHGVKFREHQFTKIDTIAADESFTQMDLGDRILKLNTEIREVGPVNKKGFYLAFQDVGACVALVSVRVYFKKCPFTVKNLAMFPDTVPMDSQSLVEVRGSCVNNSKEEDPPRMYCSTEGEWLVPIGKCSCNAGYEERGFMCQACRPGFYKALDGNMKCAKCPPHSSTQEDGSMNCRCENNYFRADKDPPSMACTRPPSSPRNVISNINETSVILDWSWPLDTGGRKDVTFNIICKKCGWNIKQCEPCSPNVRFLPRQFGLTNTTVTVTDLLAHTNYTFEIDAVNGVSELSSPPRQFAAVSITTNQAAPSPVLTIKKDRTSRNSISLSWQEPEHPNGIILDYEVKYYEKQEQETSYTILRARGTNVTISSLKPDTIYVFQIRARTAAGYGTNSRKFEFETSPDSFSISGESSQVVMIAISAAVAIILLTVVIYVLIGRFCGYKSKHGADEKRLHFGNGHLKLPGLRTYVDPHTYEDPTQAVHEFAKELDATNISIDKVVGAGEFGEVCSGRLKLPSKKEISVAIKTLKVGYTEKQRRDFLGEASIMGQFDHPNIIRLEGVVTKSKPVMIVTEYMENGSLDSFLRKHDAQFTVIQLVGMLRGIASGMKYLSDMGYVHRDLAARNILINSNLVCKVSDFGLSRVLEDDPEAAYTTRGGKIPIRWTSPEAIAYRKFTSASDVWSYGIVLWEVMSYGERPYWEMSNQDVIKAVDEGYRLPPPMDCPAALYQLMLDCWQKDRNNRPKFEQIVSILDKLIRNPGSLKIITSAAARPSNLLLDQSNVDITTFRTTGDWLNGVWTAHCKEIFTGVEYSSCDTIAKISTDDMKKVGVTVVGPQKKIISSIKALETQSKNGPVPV
To be noted: at 0.1 µM.

Experiment [17] has as its target T2, Ephrin type-A receptor 3 (Homo sapiens). To be noted: at 1 µM.
Experiment [18] concerns the target Ephrin type-A receptor 4 (Homo sapiens) (UniProt P54764). To be noted: at 0.1 µM.
For experiment [19] the target is unchanged. The conditions noted are these: at 1 µM.
Experiment [20] deals with T3, Ephrin type-B receptor 2 (Homo sapiens) (UniProt P29323).
T3 sequence (whole entry): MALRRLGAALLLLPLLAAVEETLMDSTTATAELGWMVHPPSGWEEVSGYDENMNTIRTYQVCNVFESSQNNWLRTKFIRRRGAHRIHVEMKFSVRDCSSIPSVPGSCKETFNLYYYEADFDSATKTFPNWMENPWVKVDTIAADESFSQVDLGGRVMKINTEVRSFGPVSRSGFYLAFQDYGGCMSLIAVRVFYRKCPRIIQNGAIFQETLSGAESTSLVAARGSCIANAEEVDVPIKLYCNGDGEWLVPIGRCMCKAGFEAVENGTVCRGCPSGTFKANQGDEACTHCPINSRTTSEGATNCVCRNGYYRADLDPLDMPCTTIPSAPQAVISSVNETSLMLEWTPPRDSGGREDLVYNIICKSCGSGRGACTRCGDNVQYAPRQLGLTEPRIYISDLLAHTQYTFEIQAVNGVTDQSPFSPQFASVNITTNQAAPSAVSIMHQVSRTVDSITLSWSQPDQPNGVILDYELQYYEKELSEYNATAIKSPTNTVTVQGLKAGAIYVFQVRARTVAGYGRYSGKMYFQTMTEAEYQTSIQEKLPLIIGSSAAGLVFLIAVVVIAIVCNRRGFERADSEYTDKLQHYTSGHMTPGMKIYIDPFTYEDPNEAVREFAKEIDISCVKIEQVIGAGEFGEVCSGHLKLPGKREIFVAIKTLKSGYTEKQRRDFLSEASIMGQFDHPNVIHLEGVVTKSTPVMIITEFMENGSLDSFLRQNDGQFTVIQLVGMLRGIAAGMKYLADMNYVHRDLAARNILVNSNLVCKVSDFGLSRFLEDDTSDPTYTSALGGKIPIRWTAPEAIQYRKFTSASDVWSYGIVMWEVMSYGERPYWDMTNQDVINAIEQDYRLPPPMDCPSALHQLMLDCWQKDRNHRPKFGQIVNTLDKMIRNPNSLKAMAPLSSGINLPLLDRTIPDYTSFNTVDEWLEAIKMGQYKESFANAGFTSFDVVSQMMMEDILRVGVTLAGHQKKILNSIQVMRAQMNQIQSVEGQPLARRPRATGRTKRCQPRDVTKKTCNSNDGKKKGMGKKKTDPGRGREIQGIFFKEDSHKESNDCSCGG
To be noted: at 0.1 µM.

Chain of Ephrin type-A receptor 2 (Homo sapiens) (P29317 whole entry): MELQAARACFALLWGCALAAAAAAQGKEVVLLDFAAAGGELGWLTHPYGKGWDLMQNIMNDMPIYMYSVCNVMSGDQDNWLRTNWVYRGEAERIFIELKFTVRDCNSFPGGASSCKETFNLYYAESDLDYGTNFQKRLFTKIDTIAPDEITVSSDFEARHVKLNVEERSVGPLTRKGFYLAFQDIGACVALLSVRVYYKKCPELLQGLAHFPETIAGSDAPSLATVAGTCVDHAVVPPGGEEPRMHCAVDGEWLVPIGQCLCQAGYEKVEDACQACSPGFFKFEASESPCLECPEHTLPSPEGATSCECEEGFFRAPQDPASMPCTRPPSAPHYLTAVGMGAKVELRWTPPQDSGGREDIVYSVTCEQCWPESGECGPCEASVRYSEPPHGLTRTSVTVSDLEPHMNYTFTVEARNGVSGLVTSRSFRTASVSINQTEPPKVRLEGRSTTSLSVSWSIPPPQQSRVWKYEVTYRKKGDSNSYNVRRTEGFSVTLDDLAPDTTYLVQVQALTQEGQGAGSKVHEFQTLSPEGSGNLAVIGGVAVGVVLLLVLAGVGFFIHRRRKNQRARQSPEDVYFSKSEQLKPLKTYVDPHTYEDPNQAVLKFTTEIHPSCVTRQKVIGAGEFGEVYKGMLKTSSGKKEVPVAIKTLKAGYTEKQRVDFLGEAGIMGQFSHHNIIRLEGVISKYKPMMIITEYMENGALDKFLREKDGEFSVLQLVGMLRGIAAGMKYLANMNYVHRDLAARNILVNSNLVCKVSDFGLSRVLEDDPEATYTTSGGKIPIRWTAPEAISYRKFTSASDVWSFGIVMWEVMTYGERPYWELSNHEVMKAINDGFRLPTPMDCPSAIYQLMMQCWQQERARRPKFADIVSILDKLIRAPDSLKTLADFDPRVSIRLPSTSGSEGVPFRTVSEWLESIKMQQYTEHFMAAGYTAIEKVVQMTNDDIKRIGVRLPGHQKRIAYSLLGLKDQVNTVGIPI
Chain of Epidermal growth factor receptor (Homo sapiens) (P00533 whole entry): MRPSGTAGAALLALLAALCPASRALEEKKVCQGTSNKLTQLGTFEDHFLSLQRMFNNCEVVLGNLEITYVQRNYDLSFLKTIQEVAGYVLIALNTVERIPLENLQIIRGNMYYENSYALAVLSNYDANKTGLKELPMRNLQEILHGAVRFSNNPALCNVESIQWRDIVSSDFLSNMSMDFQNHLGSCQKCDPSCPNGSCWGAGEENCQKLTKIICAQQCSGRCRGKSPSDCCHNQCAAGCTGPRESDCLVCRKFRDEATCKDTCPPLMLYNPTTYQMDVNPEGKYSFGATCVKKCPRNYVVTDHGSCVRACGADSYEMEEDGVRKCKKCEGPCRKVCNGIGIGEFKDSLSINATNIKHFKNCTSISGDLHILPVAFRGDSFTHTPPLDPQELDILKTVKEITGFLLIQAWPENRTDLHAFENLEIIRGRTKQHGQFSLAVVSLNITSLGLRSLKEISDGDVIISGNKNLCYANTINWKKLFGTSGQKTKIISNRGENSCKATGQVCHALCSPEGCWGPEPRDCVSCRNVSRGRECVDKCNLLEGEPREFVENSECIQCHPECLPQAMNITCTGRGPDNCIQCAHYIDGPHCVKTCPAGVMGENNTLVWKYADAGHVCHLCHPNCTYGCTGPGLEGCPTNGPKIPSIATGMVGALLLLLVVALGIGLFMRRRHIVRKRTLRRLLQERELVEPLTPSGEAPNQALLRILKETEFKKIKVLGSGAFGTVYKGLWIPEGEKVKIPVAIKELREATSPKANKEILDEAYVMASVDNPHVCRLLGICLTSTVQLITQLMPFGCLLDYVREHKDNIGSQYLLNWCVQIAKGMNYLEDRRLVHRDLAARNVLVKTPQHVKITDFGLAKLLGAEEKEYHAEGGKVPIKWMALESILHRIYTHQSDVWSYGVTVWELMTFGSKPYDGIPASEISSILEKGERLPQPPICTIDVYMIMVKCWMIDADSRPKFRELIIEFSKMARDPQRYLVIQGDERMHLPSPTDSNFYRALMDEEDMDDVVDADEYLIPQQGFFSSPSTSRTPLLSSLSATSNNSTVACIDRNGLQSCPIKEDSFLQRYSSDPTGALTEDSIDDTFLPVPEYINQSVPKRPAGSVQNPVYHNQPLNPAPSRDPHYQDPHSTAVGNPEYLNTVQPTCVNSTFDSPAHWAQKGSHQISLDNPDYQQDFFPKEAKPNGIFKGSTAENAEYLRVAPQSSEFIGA
Chain of Tyrosine-protein kinase CSK (Homo sapiens) (P41240 2-450 limits assumed): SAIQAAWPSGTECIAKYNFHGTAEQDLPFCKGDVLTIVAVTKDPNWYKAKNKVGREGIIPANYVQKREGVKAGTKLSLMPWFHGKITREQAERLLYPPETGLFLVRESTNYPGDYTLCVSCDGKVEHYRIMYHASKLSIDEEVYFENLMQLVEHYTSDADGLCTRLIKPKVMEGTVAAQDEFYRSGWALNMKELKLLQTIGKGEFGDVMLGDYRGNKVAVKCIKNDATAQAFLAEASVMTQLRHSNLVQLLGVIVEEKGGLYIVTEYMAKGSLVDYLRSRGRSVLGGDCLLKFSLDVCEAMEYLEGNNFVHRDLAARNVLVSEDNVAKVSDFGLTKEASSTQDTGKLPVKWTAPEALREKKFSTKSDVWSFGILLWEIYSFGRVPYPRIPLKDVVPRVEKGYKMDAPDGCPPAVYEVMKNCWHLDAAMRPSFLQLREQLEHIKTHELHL

On to `Nc1nc(-c2ccc(F)cc2)c(-c2ccc3ncccc3n2)s1`, for which the inhibition was 5.38% in [1]; 0.01% in [2]; -5.99% in [3]; 2.98% in [4]; 21.7% in [5]; 13.1% in experiment [6]. Moreover, the inhibition was 60.5% in experiment [7]; 6.11% in [8]; 22.4% in experiment [9]; 1.84% in experiment [10]; 5.63% in experiment [11]; 4.54% in experiment [12]. Also, the inhibition is 14.7% in [13]; 0.69% in experiment [14]; 0.59% in experiment [15]; 5.86% in experiment [16]; 6.22% in [17]; 9.7% in [18]. For the same compound, the inhibition in [19] is 14.6%; in experiment [20], 9.15%.
With `CCNC(=O)O[C@H]1CN[C@H](C#Cc2cc3ncnc(Nc4ccc(OCc5cccc(F)c5)c(Cl)c4)c3s2)C1`, the inhibition in experiment [1] turned out to be 7.41%; in experiment [2] it was 2.66%; in experiment [3], 1.39%; in experiment [4], 86.6%; in experiment [5], 98%; in experiment [6] it was 32.5%. For the same compound, the inhibition in experiment [7] stood at 81%; in experiment [8], 37.6%; in experiment [9], 67%; in experiment [10], 2.9%; in experiment [11] it was 10.6%; in experiment [12] it was 2.62%. The inhibition in experiment [13] is 4.48%; in experiment [14], 3.3%; in [15] it was 2.25%; in experiment [16] it was 6.99%; in experiment [17] it was 4.34%; in [18] it was 8.98%. Moreover, the inhibition in experiment [19] is 6.16%; in experiment [20] it was 8.39%.
In the case of `COc1cccc(-n2ncc3c(N/N=C/c4ccc(F)cc4)ncnc32)c1`, the inhibition in experiment [1] worked out at 11.4%; in [2], 1.69%; in experiment [3], 4.36%; in [4], 0.53%; in experiment [5], 7.92%; in experiment [6], 11.6%. Further, the inhibition in experiment [7] came to 34.9%; in [8], 5.16%; in [9], 12%; in experiment [10] it was 1.96%; in experiment [11], 3.89%; in experiment [12] it was 1.74%. The inhibition in experiment [13] amounted to 1.29%; in [14] it was 4.28%; in experiment [15], 5.62%; in [16], 4.05%; in experiment [17] it was 4.06%; in [18], 7.96%. Further, the inhibition in [19] came out at 15.7%; in experiment [20] it was 5.53%.
In the case of `Fc1ccc(-c2cc(-c3c[nH]nc3-c3ccccn3)ccn2)cc1`, the inhibition in experiment [1] amounted to 6.45%; in experiment [2], 1.07%; in experiment [3] it was 1.14%; in experiment [4], 0.04%; in experiment [5], 1.67%; in [6] it was 3.93%. The inhibition in experiment [7] is 8.78%; in experiment [8] it was 4%; in experiment [9] it was 7.94%; in experiment [10] it was 3.06%; in [11], 5.56%; in [12], -1.9%. Besides, the inhibition in experiment [13] came out at 6.43%; in [14] it was 1.25%; in experiment [15], 0.94%; in [16], 3.9%; in experiment [17], 4.31%; in [18], 11.9%. Further, the inhibition in experiment [19] is 14.8%; in experiment [20], 3.6%.
With `COc1ccc2c(-c3ccnc(Nc4cccc(OC(F)(F)F)c4)n3)cnn2n1`, the inhibition is 12.2% in experiment [1]; 1.53% in experiment [2]; 3.16% in [3]; 1.3% in experiment [4]; 2.97% in [5]; 4.17% in experiment [6]. Further, the inhibition in experiment [7] amounted to 5.43%; in experiment [8] it was 2.8%; in [9] it was 4.76%; in experiment [10], 2.35%; in experiment [11], 3.37%; in experiment [12] it was 2.65%. Also, the inhibition in [13] was 2.88%; in experiment [14] it was 1.21%; in experiment [15] it was 2.29%; in [16], 6.89%; in experiment [17], 7.93%; in experiment [18] it was 11.3%. Besides, the inhibition in [19] is 24.1%; in experiment [20], 5.72%.
As to `O=S(=O)(CCNCc1ccc(-c2ccc3ncnc(Nc4ccc(OCc5cccc(F)c5)c(Cl)c4)c3c2)o1)c1ccccc1`, the inhibition in experiment [1] came out at 6.6%; in experiment [2], 5.04%; in experiment [3], 6.18%; in experiment [4], 65.3%; in experiment [5], 83.3%; in experiment [6] it was 32.6%. Also, the inhibition in [7] came out at 79.5%; in [8], 39.2%; in experiment [9], 78.2%; in experiment [10], 2.92%; in experiment [11], 6.26%; in [12] it was 1.22%. The inhibition in experiment [13] stood at 1.97%; in experiment [14], 1.86%; in experiment [15], 1.73%; in experiment [16] it was 4.61%; in experiment [17], 6.18%; in [18], 5.63%. The inhibition stood at 13.3% in experiment [19] and 14.7% in experiment [20].
As to `c1cc(-c2cnn3nc(N4CCOCC4)ccc23)nc(NC2CC2)n1`, the inhibition in experiment [1] was 5.31%; in [2], 1.38%; in [3] it was 3.9%; in experiment [4], 4.04%; in [5] it was 6.33%; in experiment [6], 5.72%. In addition, the inhibition in [7] worked out at 2.16%; in experiment [8], 3.88%; in experiment [9], 2.28%; in [10], 2.15%; in experiment [11] it was 0.49%; in [12], 1.11%. In addition, the inhibition in experiment [13] amounted to 1.53%; in experiment [14], 2.12%; in experiment [15] it was 0.18%; in [16], 5.23%; in experiment [17], 5.8%; in [18], 10.2%. Further, the inhibition in [19] was determined as 10.9%; in [20], 10.2%.
